# Laboratory results from ChEMBL document CHEMBL3433997, “St. Jude Leishmania screening dataset” (2016).
# How the values were obtained:
# Assay type in all cases: functional
# [1] = target: Solute carrier family 2, facilitated glucose transporter member 1 (Homo sapiens) (UniProt P11166); assay: ST_JUDE_LEISH: Cytotoxicity at 2uM final concentration against transgenic Leishmania Mexicana promastigotes LmGLUT1 that are glucose transport deficient and complemented with the human glucose transporter GLUT1. Activity is measured by DNA content using SYBR green in vitro
# [2] = target: Hexose transporter 1 (Plasmodium falciparum) (UniProt O97467); assay: ST_JUDE_LEISH: Cytotoxicity at 2uM final concentration against transgenic Leishmania Mexicana promastigotes LmPfHT that are glucose transport deficient and complemented with the Plasmodium falciparum hexose transporter. Activity is measured by DNA content using SYBR green in vitro
# [3] = target: Glucose transporter (Leishmania mexicana) (UniProt O61059); assay: ST_JUDE_LEISH: Cytotoxicity at 2uM final concentration against transgenic Leishmania Mexicana promastigotes LmGT2 that are glucose transport deficient and complemented with the L. Mexicana glucose transporter 2. Activity is measured by DNA content using SYBR green in vitro
# Chain of Solute carrier family 2, facilitated glucose transporter member 1 (Homo sapiens) (P11166 whole entry): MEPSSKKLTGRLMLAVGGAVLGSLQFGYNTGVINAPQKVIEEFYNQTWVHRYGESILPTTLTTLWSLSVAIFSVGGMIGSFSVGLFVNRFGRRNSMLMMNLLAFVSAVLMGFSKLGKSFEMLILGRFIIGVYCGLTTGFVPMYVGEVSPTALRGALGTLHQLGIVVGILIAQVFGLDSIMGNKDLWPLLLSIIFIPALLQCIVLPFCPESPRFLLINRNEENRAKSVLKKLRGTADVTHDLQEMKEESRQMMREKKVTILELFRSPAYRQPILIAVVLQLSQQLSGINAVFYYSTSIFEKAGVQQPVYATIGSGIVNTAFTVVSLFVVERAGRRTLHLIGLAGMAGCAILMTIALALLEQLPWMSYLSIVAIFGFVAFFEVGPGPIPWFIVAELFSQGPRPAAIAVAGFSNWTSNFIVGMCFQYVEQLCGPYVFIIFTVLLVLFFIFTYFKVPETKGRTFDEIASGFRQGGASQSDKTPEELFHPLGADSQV
Structure (SMILES),inhibition [1],inhibition [2],inhibition [3]
Cc1nc2ccccc2c(=O)n1NCc1ccc(Cl)c(Cl)c1,-1.5%,-1.58%,0.11%
COc1cc2c(cc1OC)CC(NCCCCCCNCCc1ccc(Cl)cc1)CC2 (stereo not drawn),0.92%,-1.16%,0.76%
O=[N+]([O-])c1ccc2ncnc(Nc3ccc(F)c(Cl)c3)c2c1,2.27%,0.68%,2.32%
O=C(NCCCCN1CCC(c2ccc3ccccc3c2O)CC1)c1ccc(-c2ccc(Cl)cc2)cc1,5.43%,3.32%,3.45%
Fc1c(CNCC2CCN(CC3CCCCC3)CC2)cccc1C(F)(F)F,4.53%,3.93%,5%
CON=Cc1sc(CNCCCN=c2cc(O)c3ccccc3[nH]2)c(C)c1Br,4.13%,4.13%,3.41%
Cn1c2c(c3ccccc31)CN(CCC1(c3ccc(Cl)c(Cl)c3)CN(C(=O)c3ccccc3)CCO1)CC2 (stereo not drawn),2.15%,1.72%,2.38%
CS(=O)(=O)Nc1cccc(-c2cnc3[nH]cc(-c4ccc(CN)cc4)c3c2)c1,4.62%,4.04%,3.33%
c1ccc2c(c1)CN(Cc1ccsc1)CC1(CCN(Cc3c[nH]c4cnccc34)CC1)O2,4.5%,3.19%,6.86%
CCOC(=O)c1nc(-c2cccc(F)c2)[nH]c1N,1.32%,0.39%,2.23%
CC(C)(CNCc1ccc(C(F)(F)F)cc1)c1nc(-c2ccnc(N)n2)c(-c2ccc(Cl)c(O)c2)[nH]1,1.5%,0.51%,2.94%
COc1cc(NCCCNCc2cn(Cc3cc(Br)cc(Br)c3)c3ccccc23)nc2ccccc12,4.87%,1.54%,2.54%
N=C(N)Nc1nc(-c2ccc(NCc3ccc(CNc4cccc(-c5csc(NC(=N)N)n5)c4)cc3)cc2)cs1,0.36%,1.69%,1.12%
COc1ccc(-c2cccc(NC(=O)c3cccc(C#N)c3)c2)cc1CN1CCCN(C)CC1,1.45%,1.13%,5.93%
CNCCNCc1ccc(-c2ccc(-c3nc4cc(C(F)(F)F)ccc4[nH]3)s2)cc1,2.21%,0.84%,0.73%
CN(C)Cc1cccc(-c2ccc(NC(=O)c3ccc4c(=O)n(C5CCCCC5)cnc4c3)cc2)c1,76%,80.4%,79.8%
